Hits are enriched below; roughly 2.4% of the tested compounds scored in any of these assays.
FUS yeast rescue: rescues growth of FUS-expressing yeast; S. cerevisiae FUS-expressing, growth rescue, OD600, 24 h; Potency, µM (doses to about 76.6 µM), most hits filed as activators; 390,000 compounds, 0.24% hits; also: nearly all actives have a fitted effect of over 55% in size
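Steps: raffinose overnight preculture; dilution to OD 0.005 in 2% galactose minimal medium; compound addition (concentration series); 24hr at 30C, 99% humidity; absorbance read at 600 nm.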
Mito fusion yeast: blocks mitochondrial division or promotes mitochondrial fusion; Potency, µM (titrated, usually from 46.1 µM), actives largely listed as activators; 320,000 compounds, 0.23% hits; S. cerevisiae fusion-defective mutant growth rescue, CellTiterGlo 48 h; AID 485298; also: nearly all actives have a fitted effect of over 45% in size
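Yeast fusion mutant, YPEG (non-fermentable carbon), compound, 48 h at 37C non-permissive; CellTiterGlo added, 10 min RT, luminescence read. Rescued growth = division inhibition.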
aSyn rescue: alpha-synuclein toxicity inhibition in yeast. Potency, µM (doses to about 46.1 µM), actives largely listed as activators. 370,000 compounds, 0.14% hits. Yeast expressing alpha-synuclein, growth rescue, BacTiter-Glo, 24 h; also: nearly all actives have a fitted effect of over 65% in size
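Readout is rescue of growth in alpha-synuclein-expressing yeast, so inhibitors of toxicity appear as activators. Growth after 24 hr at 30 deg C in galactose medium is quantified by luminescence.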
TDP43 rescue: TDP-43 toxicity inhibition in yeast; TDP-43 expressing yeast growth rescue, BacTiter-Glo, 24 h; Potency, µM (titrated, usually from 46.1 µM), hits mostly activators; 410,000 compounds, 1.8% hits; also: nearly all actives have a fitted effect of over 50% in size
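Readout is BacTiter-Glo luminescence of cell growth, so inhibitors register as activators. TDP-43-expressing yeast at OD600=0.02 in galactose medium, after raffinose pregrowth to mid-log, were incubated with compound for 24 hr at 30 deg C.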
Abeta rescue: compounds reversing amyloid beta toxicity in yeast | yeast expressing A-beta42, growth rescue, OD600, 48 h; response scale: 0% DMSO, 100% iron-clioquinol control | Potency, µM (doses to about 46.1 µM), actives largely listed as activators | 410,000 compounds, 0.063% hits | AID 1347071; also: nearly all actives have a fitted effect of over 55% in size
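Yeast growth medium received pinned compounds, then yeast cells expressing toxic A-beta were added; plates incubated at 30 C for 48 hr. Growth read as absorbance at 600 nm, normalized to DMSO and equimolar FeCl3 plus clioquinol controls.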
AT treatment: potential ataxia-telangiectasia treatments restoring KAP-1 phosphorylation; AID 485349; F2112 A-T fibroblasts, KAP-1 phosphorylation AlphaLISA; neocarzinostatin DNA damage 30 min before lysis; 320,000 compounds, 0.19% hits; Potency, µM (series often up to 57.5 µM), hits mostly activators; also: nearly all actives have a fitted effect of over 45% in size
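hTERT-immortalized A-T patient fibroblasts (F2112), 500 cells/well in OPTI-MEM, 1% FBS, got compounds for 60 min, then NCS for 30 min at 37C. Lysates were then assayed for phospho-KAP-1 by AlphaLISA (anti-pKAP1 donor, anti-KAP1 acceptor beads), 6 hr at 25C.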
Hits are given with their value; . = inactive; ? = inconclusive; / = not tested or not shown; [ ] = remark or other dose. Calls follow the shape of the dose curve; as a rule, active = well fitted curve in the direction sought with a large enough effect; inconclusive = small, poorly fitted or top-dose-only effect, or another doubt; inactive = no such curve, though single readings can be large; an effect the other way counts as inactive or inconclusive.

SMILES	FUS yeast rescue	Mito fusion yeast	aSyn rescue	TDP43 rescue	Abeta rescue	AT treatment
Cc1ccc(NS(=O)(=O)c2ccc(-c3cc(C)no3)cc2)c(Br)c1	.	/	/	22µM	.	/
COC(=O)CCc1c(C)c(C(=O)c2cc(OC)c(OC)c(OC)c2)c2ccccn12	.	.	.	.	.	3.55µM
CCCCC(=O)NC(=S)NNC(=O)c1ccc(OC)cc1	.	.	6.31µM	?	?	.
COC(=O)[C@@]12CCCCC3=C1N(CCC3)C(=O)[C@H]2CC(=O)N1CCN(C(=O)c2ccco2)CC1	.	/	/	/	/	/
O=C(c1ccc(-c2ccccc2Cl)o1)N1CCN(c2ccccc2O)CC1	.	18µM	?	22µM	.	.
O=Nc1c(O)n(Cc2ccc(Cl)c(Cl)c2)c2ccccc12	.	.	13µM	.	.	.
CC(=O)c1cccc(NC(=O)C2CCCN2S(=O)(=O)c2ccccc2C(F)(F)F)c1 (stereo not drawn)	.	/	.	.	.	/
CC(CNC(=O)CCCn1c(=O)c2cccn2c2ccc(F)cc21)c1ccccc1 (stereo not drawn)	?	/	/	25µM	.	/
COc1cc(-n2c(C)nc3cc(C(=O)N4CC(C)CC(C)C4)ccc32)cc(OC)c1OC (stereo not drawn)	.	/	/	/	/	/
CC1=C(C)CS(=O)N(S(=O)(=O)c2ccccc2)C1 (stereo not drawn)	.	.	.	12.6µM	.	.
COc1ccccc1-c1nc(-c2ccncc2)no1	.	.	/	11µM	.	.
O=C(COC(=O)/C=C/c1ccc(C(F)(F)F)cc1)NC1CC1	.	.	.	6.3µM	.	.
CCOc1nc(-c2ccccc2)c2cc(C)ccc2n1	.	.	.	.	.	.
CC(=O)Nc1ccccc1OCC(=O)c1cc(C)n(Cc2cccs2)c1C	.	.	.	22.4µM	.	.
COc1ccc(CC(=O)N2CCN(c3cccc(C)c3C)CC2)cc1	.	.	.	11.2µM	.	.
Cc1ccc(OCCOc2ccc(Cl)cc2Cl)c(Br)n1	.	/	/	/	/	/
O=C(Nc1nnc(-c2cccs2)o1)c1cccc(F)c1	.	/	.	12.6µM	11.2µM	/
CCCSc1ccc2nc(-c3ccccc3)cn2c1	/	.	.	.	.	.
COc1ccc(Br)cc1CNC(=O)CCCn1c(=O)c2cccn2c2ccccc21	.	/	/	.	.	/
Fc1ccccc1N1CCN(C(c2ccccn2)c2nnnn2C2CCCCC2)CC1 (stereo not drawn)	.	12.6µM	.	.	.	.
O=C(c1ccc(N2CCCC2=O)cc1)N1CCN(c2ccccc2O)CC1	.	.	.	.	.	.
CCOc1ccc(C(=O)COc2ccc(NC(C)=O)cc2)cc1	11µM	.	.	.	.	.
COc1ccc(C2CC(=O)c3cc(-c4nc(-c5ccc(C)cc5)cs4)c(=O)[nH]c3C2)cc1 (stereo not drawn)	.	/	/	.	.	/
O=c1c2ccccc2n(Cc2cccc(F)c2)c(=O)n1Cc1ccccc1Cl	.	/	/	.	.	/
CCN(C(=O)CSc1nc2ccccc2n1CC(=O)Nc1cccc(C#N)c1)c1ccccc1	?	/	/	.	.	/
SMILES	FUS yeast rescue	Mito fusion yeast	aSyn rescue	TDP43 rescue	Abeta rescue	AT treatment
Cc1cccc(NC(=O)c2sc(C)nc2C)c1	.	.	.	.	.	/
CC(=O)c1sc(Nc2ccccc2)nc1C	.	/	.	.	.	/
O=C(NC1CCCCC1)c1ccc(-c2ccccc2F)o1	/	/	.	12.6µM	.	.
CC(C)Cn1c(-c2ccc(Br)cc2)c[nH]c1=S	.	.	.	.[0.397 µM]	3.2µM	.
COc1cc2nc(NCc3ccccc3)n3nc(-c4ccccc4)nc3c2cc1OC	.	/	/	.	.	/
O=c1onc(-c2ccc(Cl)cc2)n1Cc1ccc(F)cc1	/	.	.	18µM	.	.
Cc1ccccc1NCc1ccc([N+](=O)[O-])s1	.	.	.	11.2µM	.	.
CC(=O)/C(=C/c1ccccc1)C(=O)Nc1ccccc1C	.	.	?	2.51µM	.	.
CCN(CC)c1ccc(/C=C/c2c(C)cnc3ccccc23)cc1	/	/	.	/	/	/
COc1ccc(CCN2C(=O)CN(C3CCCCCC3)C(=O)C2c2ccc(Cl)cc2)cc1OC (stereo not drawn)	.	/	/	.	.	/
CCn1c2ccccc2c2cc(N)ccc21	.	.	.	.	.	.
CCCCCCN1C=CC=C/C1=C/C=C(C#N)C#N	.	12.6µM	.	.	.	.
COc1ccc(N2CCN(C(c3ccccc3OC)c3nnnn3C3CCCC3)CC2)cc1 (stereo not drawn)	?	.	.	?	.	.
CCOc1ccc(NS(=O)(=O)c2cc(C(=O)N3CCCC3)ccc2Cl)cc1	.	.	.	.	.	.
Cc1nn(Cc2ccc(F)cc2)c2sc(C(=O)Nc3ccc(N4CCOCC4)cc3N3CCOCC3)cc12	/	.	.	14.1µM	.	.
CC(=O)c1sc(NC(=O)c2ccc(Br)o2)nc1C	.	.	.	11µM	.	.
COc1ccc(C(=O)/C=C2/C(=O)Nc3ccccc32)cc1OC	?	.	.	.	.	.
O=C(Nc1ccccc1)c1ccc(-c2ccc(Br)cc2)o1	.	15.8µM	.	12.6µM	.	.
CCCN1C(=O)C(O)(CC(=O)c2ccc(OC)c(OC)c2)c2ccccc21 (stereo not drawn)	.	/	/	.	.	/
C#CCNC(=O)C[C@H]1C[C@@]2(C(=O)OC)C(=C[C@H](C(C)(C)C)O[C@@H]2C)N(Cc2ccc(Cl)cc2Cl)C1=O	17.8µM	/	/	/	/	/
Cc1ccccc1OCCOC(=O)c1c(-c2ccccc2)noc1C	.	.	.	.	.	.
Cc1nc2ccc(NS(=O)(=O)c3ccc(F)cc3F)cc2s1	/	.	.	13µM	.	.
COCCCNC(=O)C[C@H]1C[C@@]2(C(=O)OC)C(=C[C@H](C3CCCC3)O[C@@H]2C)N(CCc2ccc(OC)c(OC)c2)C1=O	.	/	/	/	/	/
OC(c1ccc(F)c(F)c1)c1nc(-c2cccc(F)c2)cs1 (stereo not drawn)	.	/	.	22.4µM	.	/

Source: PubChem BioAssay (National Center for Advancing Translational Sciences (NCATS))
